# Source: PubChem BioAssay AID686996 (Broad Institute, 2013)
# Out of some 350,000 compounds screened, about 1,900 (0.54%) were called active. This is one part of a sample in which actives are shown more often than they occur. Values without a mark were called inactive.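 How the source made its calls: active means mean inhibition across replicates at least about 35%, with every replicate also reaching that limit (limit read from the data); inconclusive means only one of the two criteria met; inactive means neither criterion met.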
# Target: Caspase-6 (Homo sapiens) (UniProt P55212)
# Experiment: human caspase-6 inhibitors, primary screen, biochemical, VEID-R110 fluorescence, single point, set 2 (AID 686996);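 further: 0% = median of neutral control wells and 100% = no fluorescence left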
# Conditions: purified caspase-6, Z-VEID-R110 cleavage fluorescence; at 12.5 µM; active compounds read high
# Sequence of Caspase-6 (Homo sapiens) (P55212 24-179 limits assumed): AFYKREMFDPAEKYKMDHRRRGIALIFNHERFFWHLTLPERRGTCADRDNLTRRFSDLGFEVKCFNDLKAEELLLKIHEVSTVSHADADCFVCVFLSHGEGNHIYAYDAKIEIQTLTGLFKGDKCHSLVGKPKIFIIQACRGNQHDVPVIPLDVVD
# Sequence of Caspase-6 (Homo sapiens) (P55212 194-293 limits assumed): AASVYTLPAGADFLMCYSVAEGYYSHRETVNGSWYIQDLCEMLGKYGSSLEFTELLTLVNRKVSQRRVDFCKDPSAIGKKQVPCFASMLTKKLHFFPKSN
row,Compound,inhibition
1,Cc1nnc(SC(C)C(=O)Nc2ccc(S(=O)(=O)NC3CCCCC3)cc2)s1 (stereo not given),3.47%
2,CCOC(=O)C1=C(C(=O)OCC)C2N(Cc3ccc(C#N)cc3)c3ccccc3[C@@]23C[C@@H](C(=O)OC)N(S(=O)(=O)c2ccc(F)cc2)C3=N1 (stereo not given in full),-0.093%
3,O=C1C[C@@](C(=O)NCC(F)(F)F)(c2ccc([N+](=O)[O-])cc2)[C@@H](c2ccc(CO)cc2I)N1C1CCCCC1,2.45%
4,C[C@@H]1CCCCO[C@@H](CN(C)Cc2ccccc2)[C@H](C)CN([C@H](C)CO)C(=O)c2cc(NS(=O)(=O)c3cccs3)ccc2O1,-0.17%
5,COc1cccc(CNC(=O)[C@H]2CCCN2C(=O)[C@H]2CCCN2C(=O)C2CCCCC2)c1,5.61%
6,O=C(Nc1nc2ccc([N+](=O)[O-])cc2s1)c1ccncc1,65.7% (active)
7,Cc1cc(N=Nc2ccc3ccccc3c2)ccc1O,2.65%
8,C[C@@H]1C[C@@H]2O[C@H]2/C=C\C=C\C(=O)Cc2c(Cl)c(O)cc(O)c2C(=O)O1,37.4% (active)
9,O=C(C1CCC1)N1CC[C@@H]2[C@H]1c1cc(C#Cc3ccc(F)cc3)ccc1N[C@@H]2CO,1.04%
10,CCC(=O)N(C)C[C@@H]1Oc2cc(C#CCN(C)C)ccc2S(=O)(=O)N([C@H](C)CO)C[C@H]1C,-0.78%
11,C[C@H]1CN([C@@H](C)CO)S(=O)(=O)c2ccc(-c3cccc(C#N)c3)cc2O[C@H]1CN(C)C(=O)c1ccccc1,5.87%
12,Cc1ccc(S(=O)(=O)N2CCN(C(=O)COC(=O)c3c(C)cc(C)cc3C)CC2)c(C)c1,0.238%
13,C=CCn1c(=S)[nH]c2scc(-c3ccco3)c2c1=O,80.7% (active)
14,O=C(CCC(=O)c1ccccc1)NCc1cccc(C(F)(F)F)c1,-0.291%
15,C=CC1=C(C(=O)O)N2C(=O)[C@@H](NC(=O)/C(=N/OCC(=O)O)c3csc(N)n3)[C@H]2SC1,88.2% (active)
16,CCCCCC(=O)Nc1ccc(S(=O)(=O)Nc2ccc(Cl)nn2)cc1,9.99%
17,COC(=O)CCCCC1=CCC2C(=O)C=C(O)C2C1 (stereo not given),70.5% (active)
18,COc1ccc(S(=O)(=O)N(CC(=O)N/N=C/c2ccc(C(=O)O)cc2)Cc2ccccc2)cc1OC,3.65%
19,C[C@H](CO)N1C[C@H](C)[C@H](CN(C)Cc2ccc(C(F)(F)F)cc2)OCCCC[C@H](C)Oc2ccc(NS(=O)(=O)c3ccc(Cl)cc3)cc2C1=O,0%
20,COc1ccc(Cl)cc1N(CC(=O)N/N=C/c1ccc(OCC(N)=O)cc1)S(C)(=O)=O,49.4% (active)
21,N#C[C@H]1[C@@H](c2ccccc2-c2ccccc2F)[C@@H](CO)N1C(=O)C1CCC1,-2.32%
22,O=C(O)C(c1ccccc1)N1C(=O)/C(=C\c2ccc(-c3cccc(Cl)c3)o2)SC1=S (stereo not given),89.6% (active)
23,Cc1ccc(S(=O)(=O)CCC(=O)OCC(=O)NCCc2ccc(S(N)(=O)=O)cc2)cc1,1.6%

row,Compound,inhibition
1,O=C(Cc1ccccc1)N[C@H]1C=C[C@H](CC(=O)N2CCCCC2)O[C@@H]1CO,-1.28%
2,COC(=O)c1cccc(NC(=O)c2cccc(N3C(=O)CCC3=O)c2)c1,45% (active)
3,CN1C(=O)c2cc(NC(=O)C3CC3)ccc2OC[C@@H]2O[C@@H](CC(=O)NCC3CCCCC3)CC[C@@H]21,-1.04%
4,O=C(Nc1ccc2cn[nH]c2c1)c1ccc(S(=O)(=O)N2CCOCC2)cc1,0.612%
5,CN(C)CC(=O)N[C@H]1CC[C@H](CCNC(=O)Nc2ccc(F)cc2)O[C@H]1CO,2.23%
6,O=C(C1CCCC1)N1CC(=O)N2[C@H](C1)[C@@H](c1ccc(-c3cccnc3)cc1)[C@@H]2CO,-0.455%
7,CN(C)C(=O)c1ccc(-c2ccccc2[C@@H]2[C@@H](C#N)N(C(=O)C3CCCC3)[C@H]2CO)cc1,2.13%
8,COc1ccccc1-c1nnc(NC(=O)c2cccc(N3C(=O)CCC3=O)c2)o1,6.24%
9,C[C@H]1CN([C@@H](C)CO)C(=O)Cc2cc(NC(=O)CCCCCC(=O)Nc3ccccc3N)ccc2O[C@H]1CN(C)C(=O)Nc1ccc(F)cc1,0.452%
10,Cc1ccc(S(=O)(=O)N/N=C(\c2ccccc2)C2CC2)cc1,8.02%
11,COc1ccc(CN(C)C[C@@H]2Oc3ccc(NC(=O)Nc4ccc(F)cc4)cc3CC(=O)N([C@@H](C)CO)C[C@H]2C)cc1,3.48%
12,COc1c(O)cc2oc(-c3ccc(O)c(O)c3)cc(=O)c2c1O,39.1% (active)
13,O=C(CCN1C(=O)c2ccccc2C1=O)Nc1cccc(F)c1,-0.612%
14,C[C@@H]1CN([C@@H](C)CO)C(=O)c2cc(C#CC3CC3)cnc2O[C@@H]1CN(C)C(=O)Cc1ccccn1,0.481%
15,CC(C)(O)C#Cc1ccc([C@H]2[C@@H](CO)N3CCCCN(C(=O)c4ccncc4)C[C@H]23)cc1,1.18%
16,C/C=C/c1ccccc1[C@@H]1[C@@H](CO)N(C(=O)CN2CCOCC2)[C@H]1C#N,-0.139%
17,COc1ccc(NS(=O)(=O)c2cccc3nsnc23)cc1Cl,-0.203%
18,COc1ccc(NC(=O)N[C@H]2CC[C@@H](CCNS(=O)(=O)c3cccc(Cl)c3)O[C@H]2CO)cc1,-1.94%
19,COc1ccc2c3c([nH]c2c1)[C@H](CO)N(Cc1nccs1)CC31CCN(Cc2cccnc2)CC1,1.89%
20,C[C@H](CO)N1C[C@H](C)[C@H](CN(C)Cc2cncnc2)Oc2cc(-c3ccccc3F)ccc2S1(=O)=O,-1.88%
21,O=C(c1ccc2c(c1)OCO2)N1CC(=O)N2[C@H](C1)[C@@H](c1ccc(C#Cc3ccccc3)cc1)[C@@H]2CO,-1.08%
22,O=C(Nc1ccc(-c2ccccc2)cc1)[C@@H]1[C@@H](CO)[C@@H]2Cn3c(cccc3=O)[C@H]1N2Cc1ccncc1,0.424%
